From PubChem BioAssay (Tox21)
Unmarked numbers belong to inactive results. Inconclusive results are not listed. Where a call stands in place of a potency, no number is given. Calls of active or inactive are those of the source. Calls come from the whole dose curve; as a rule, active = well fitted curve in the direction sought with a large enough effect in the repeat runs; inconclusive = weak or mixed curves; inactive = no such curve, though single readings can be large; an effect the other way counts as inactive or inconclusive.

How the values were obtained:
[1] = Caspase-3/7 induction in HepG2 cells by small molecules, qHTS assay (AID 1346978); note: nearly all actives have a fitted effect of over 15% in size
Method in brief: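 Wild-type HepG2 cells, 2,000/well, settled 5 hr at 37 C and 5% CO2, then compound-treated for 17 hr; caspase-3/7 activity read by luminescent Caspase-Glo 3/7 after 30 min at room temperature.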

[2] = Caspase-3/7 induction in CHO-K1 cells by small molecules, qHTS cell viability counter screen (AID 1346979); note: nearly all actives have a fitted effect of over 35% in size; note: potency is the fitted concentration of half-maximal effect
Method in brief: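 Cytotoxicity counter screen: CellTiter-Fluor added to compound-treated wild-type CHO-K1 cells at 16 h (37C, 5% CO2), fluorescence measured 1 h later; same wells as caspase-3/7 measurement.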

[3] = Caspase-3/7 induction in HepG2 cells by small molecules, qHTS cell viability counter screen (AID 1346981); note: nearly all actives have a fitted effect of over 30% in size; note: potency is the fitted concentration of half-maximal effect
Method in brief: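 Counter screen for cytotoxicity: HepG2 exposed 16 hr to compounds, then CellTiter-Fluor viability signal (fluorescence, 1 hr reagent incubation).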

[4] = biological target: Nuclear receptor subfamily 1 group I member 2 (Homo sapiens) (UniProt O75469); assay: Human pregnane X receptor (PXR) small molecule agonists, qHTS assay (AID 1346982); note: nearly all actives have a fitted effect of over 35% in size; note: potency is the fitted concentration of half-maximal effect
Method in brief: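 Luminescence (ONE-Glo, 30 min RT) after 24 hr compound exposure of PXR-Luc HepG2 cells; cells rested 5 hr post-plating in 5% charcoal-stripped FBS medium.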

[5] = biological target: Cytochrome P450 2C19 (Homo sapiens) (UniProt P33261); assay: Cytochrome P450 Family 2 Subfamily C Member 19 (CYP2C19) small molecule antagonists: luciferase reporter qHTS assay (AID 1671197); note: nearly all actives have a fitted effect of over 65% in size; note: potency is the fitted concentration of half-maximal effect
Method in brief: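 Light output is proportional to CYP2C19 activity: proluciferin substrate is converted to luciferin, then detected by a luciferin detection reagent that also stops the 1 h, 37C NADPH-driven reaction. Ketoconazole serves as positive control.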

[6] = biological target: Cytochrome P450 2C9 (Homo sapiens) (UniProt P11712); assay: Cytochrome P450 Family 2 Subfamily C Member 9 (CYP2C9) small molecule antagonists: luciferase reporter qHTS assay (AID 1671198); note: nearly all actives have a fitted effect of over 50% in size; note: potency is the fitted concentration of half-maximal effect
Method in brief: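 P450-Glo proluciferin substrate with CYP2C9 enzyme; 10 min RT preincubation, then NADPH regeneration 1 h at 37C; luciferin detection reagent 20 min RT, luminescence in relative luminescence units.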

[7] = biological target: Voltage-gated inwardly rectifying potassium channel KCNH2 (Homo sapiens) (UniProt Q12809); assay: Human Ether-a-go-go-Related Gene (hERG) channel small molecule antagonists: fluorescence cell-based qHTS assay (AID 1671200); note: nearly all actives have a fitted effect of over 50% in size; note: potency is the fitted concentration of half-maximal effect
Method in brief: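 Thallium flux as potassium surrogate: FluxOR II dye loaded 1 h at room temperature into hERG-expressing U2OS cells, then stimulus buffer added after 10 min. Kinetic 480 nm excitation/540 nm emission read, 2 min.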

[8] = biological target: Cytochrome P450 3A4 (Homo sapiens) (UniProt P08684); assay: Cytochrome P450 Family 3 Subfamily A Member 4 (CYP3A4) small molecule antagonists: luciferase reporter qHTS assay (AID 1671201); note: nearly all actives have a fitted effect of over 50% in size; note: potency is the fitted concentration of half-maximal effect
Method in brief: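 Recombinant human CYP3A4 converts a proluciferin substrate to luciferin over 1 h at room temperature after NADPH regeneration solution is added (compound preincubated 10 min); detection reagent stops reaction, luminescence read 20 min later as relative units.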

[9] = Caspase-3/7 induction in CHO-K1 cells by small molecules, qHTS assay (AID 1346980); note: nearly all actives have a fitted effect of over 15% in size
Method in brief: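 Wild-type CHO-K1 cells exposed to compounds for 17hr at 37 C, 5% CO2. Caspase-3/7 activity then measured by Caspase-Glo 3/7 luminescence after 30min at room temperature.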

[10] = biological target: Cytochrome P450 2D6 (Homo sapiens) (UniProt P10635); assay: Cytochrome P450 Family 2 Subfamily D Member 6 (CYP2D6) small molecule antagonists: luciferase reporter qHTS assay (AID 1671196); note: series mostly up to about 120 µM; nearly all actives have a fitted effect of over 50% in size
Method in brief: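 Inhibition of CYP2D6 was gauged by loss of luminescence, since light produced tracks the luciferin generated from a proluciferin substrate. A 10 min room-temperature preincubation preceded 1 h NADPH-supported turnover.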

[11] = biological target: Cytochrome P450 1A2 (Homo sapiens) (UniProt P05177); assay: Cytochrome P450 Family 1 Subfamily A Member 2 (CYP1A2) small molecule antagonists: luciferase reporter qHTS assay (AID 1671199); note: nearly all actives have a fitted effect of over 50% in size; note: potency is the fitted concentration of half-maximal effect
Method in brief: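 Signal from luciferin formed by CYP1A2 from a proluciferin substrate is read as luminescence, expressed in relative luminescence units. Compounds sit with enzyme 10 min, NADPH-driven reaction runs 1 h, all at room temperature.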

Voltage-gated inwardly rectifying potassium channel KCNH2 (Homo sapiens), sequence (Q12809 whole entry, looked up): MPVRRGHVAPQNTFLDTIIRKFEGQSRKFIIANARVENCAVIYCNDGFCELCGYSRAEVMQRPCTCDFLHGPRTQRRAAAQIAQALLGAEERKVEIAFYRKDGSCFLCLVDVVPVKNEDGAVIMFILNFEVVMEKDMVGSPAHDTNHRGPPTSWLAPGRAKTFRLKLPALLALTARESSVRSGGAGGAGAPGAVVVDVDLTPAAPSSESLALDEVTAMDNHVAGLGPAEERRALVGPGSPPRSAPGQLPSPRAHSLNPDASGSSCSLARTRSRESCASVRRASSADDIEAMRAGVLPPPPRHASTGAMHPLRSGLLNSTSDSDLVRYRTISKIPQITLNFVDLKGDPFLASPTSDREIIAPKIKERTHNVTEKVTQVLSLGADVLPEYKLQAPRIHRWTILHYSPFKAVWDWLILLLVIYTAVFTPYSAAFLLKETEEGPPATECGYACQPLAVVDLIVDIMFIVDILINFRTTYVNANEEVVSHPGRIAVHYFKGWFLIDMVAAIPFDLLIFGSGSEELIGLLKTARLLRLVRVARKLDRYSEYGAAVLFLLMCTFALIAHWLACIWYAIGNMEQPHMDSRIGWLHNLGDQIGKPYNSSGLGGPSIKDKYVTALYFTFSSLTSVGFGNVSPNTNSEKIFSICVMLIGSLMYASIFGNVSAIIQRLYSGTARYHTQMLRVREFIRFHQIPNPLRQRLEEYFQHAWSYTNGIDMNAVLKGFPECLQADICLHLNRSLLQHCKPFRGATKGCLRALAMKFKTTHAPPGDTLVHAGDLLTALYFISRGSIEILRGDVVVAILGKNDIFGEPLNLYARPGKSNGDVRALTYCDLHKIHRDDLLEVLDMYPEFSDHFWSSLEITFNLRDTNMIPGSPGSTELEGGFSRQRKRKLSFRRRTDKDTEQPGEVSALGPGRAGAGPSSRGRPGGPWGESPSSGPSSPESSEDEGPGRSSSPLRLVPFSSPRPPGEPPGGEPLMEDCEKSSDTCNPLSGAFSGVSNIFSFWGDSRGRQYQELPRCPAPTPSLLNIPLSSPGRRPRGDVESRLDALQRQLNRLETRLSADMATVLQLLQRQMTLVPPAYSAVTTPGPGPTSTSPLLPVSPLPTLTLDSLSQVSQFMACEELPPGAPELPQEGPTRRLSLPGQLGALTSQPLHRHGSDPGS
Cytochrome P450 2D6 (Homo sapiens), sequence (P10635 whole entry, looked up): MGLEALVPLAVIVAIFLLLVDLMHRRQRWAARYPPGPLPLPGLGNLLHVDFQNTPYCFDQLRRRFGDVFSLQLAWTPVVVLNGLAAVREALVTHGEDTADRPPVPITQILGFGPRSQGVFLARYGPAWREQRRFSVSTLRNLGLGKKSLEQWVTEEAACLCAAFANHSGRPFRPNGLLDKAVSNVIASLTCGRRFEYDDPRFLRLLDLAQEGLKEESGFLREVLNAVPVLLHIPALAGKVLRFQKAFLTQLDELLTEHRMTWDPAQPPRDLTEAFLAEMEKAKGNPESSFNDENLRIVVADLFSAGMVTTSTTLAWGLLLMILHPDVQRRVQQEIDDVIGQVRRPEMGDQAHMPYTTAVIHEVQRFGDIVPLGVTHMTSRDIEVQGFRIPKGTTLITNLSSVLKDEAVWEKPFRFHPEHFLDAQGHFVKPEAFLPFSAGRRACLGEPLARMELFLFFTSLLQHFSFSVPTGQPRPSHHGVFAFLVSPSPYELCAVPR
Cytochrome P450 1A2 (Homo sapiens), sequence (P05177 whole entry, looked up): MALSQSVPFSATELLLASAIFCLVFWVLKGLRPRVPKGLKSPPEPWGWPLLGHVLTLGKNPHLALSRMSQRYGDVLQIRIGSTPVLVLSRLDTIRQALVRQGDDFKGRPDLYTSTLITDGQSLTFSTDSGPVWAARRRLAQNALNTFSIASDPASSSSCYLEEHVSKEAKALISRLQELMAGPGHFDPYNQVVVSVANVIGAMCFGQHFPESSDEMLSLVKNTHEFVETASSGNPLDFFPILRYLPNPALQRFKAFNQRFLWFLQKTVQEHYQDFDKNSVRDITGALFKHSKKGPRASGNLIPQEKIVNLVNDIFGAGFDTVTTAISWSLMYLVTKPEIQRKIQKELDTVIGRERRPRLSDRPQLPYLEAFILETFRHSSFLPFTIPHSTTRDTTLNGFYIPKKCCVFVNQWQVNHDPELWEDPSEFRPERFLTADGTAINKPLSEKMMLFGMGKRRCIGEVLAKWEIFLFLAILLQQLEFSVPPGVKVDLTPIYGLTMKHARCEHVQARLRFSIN
Cytochrome P450 3A4 (Homo sapiens), sequence (P08684 whole entry, looked up): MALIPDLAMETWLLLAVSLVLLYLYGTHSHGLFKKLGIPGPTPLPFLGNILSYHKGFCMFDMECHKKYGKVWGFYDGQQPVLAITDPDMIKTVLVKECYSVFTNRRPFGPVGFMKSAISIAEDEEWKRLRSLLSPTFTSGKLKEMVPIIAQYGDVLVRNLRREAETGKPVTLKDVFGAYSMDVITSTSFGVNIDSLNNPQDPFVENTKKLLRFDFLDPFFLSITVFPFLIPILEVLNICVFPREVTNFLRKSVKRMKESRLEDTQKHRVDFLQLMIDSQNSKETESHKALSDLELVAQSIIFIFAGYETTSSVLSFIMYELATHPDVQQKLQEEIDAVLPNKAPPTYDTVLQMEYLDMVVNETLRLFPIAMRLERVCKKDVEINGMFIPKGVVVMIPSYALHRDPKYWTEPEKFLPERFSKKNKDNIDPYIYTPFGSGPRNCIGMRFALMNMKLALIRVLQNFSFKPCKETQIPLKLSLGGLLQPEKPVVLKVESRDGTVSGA
Nuclear receptor subfamily 1 group I member 2 (Homo sapiens), sequence (O75469 whole entry, looked up): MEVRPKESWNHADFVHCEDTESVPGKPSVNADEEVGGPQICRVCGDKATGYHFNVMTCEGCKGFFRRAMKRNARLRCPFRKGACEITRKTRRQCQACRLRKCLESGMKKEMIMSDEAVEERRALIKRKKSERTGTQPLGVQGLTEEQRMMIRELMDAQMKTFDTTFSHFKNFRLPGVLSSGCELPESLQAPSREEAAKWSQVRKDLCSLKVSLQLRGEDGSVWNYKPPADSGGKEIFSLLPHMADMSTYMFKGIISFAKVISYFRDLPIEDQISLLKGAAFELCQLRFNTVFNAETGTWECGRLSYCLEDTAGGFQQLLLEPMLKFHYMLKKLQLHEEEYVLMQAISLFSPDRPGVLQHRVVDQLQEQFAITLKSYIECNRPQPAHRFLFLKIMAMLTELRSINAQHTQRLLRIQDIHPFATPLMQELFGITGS
Cytochrome P450 2C19 (Homo sapiens), sequence (P33261 whole entry, looked up): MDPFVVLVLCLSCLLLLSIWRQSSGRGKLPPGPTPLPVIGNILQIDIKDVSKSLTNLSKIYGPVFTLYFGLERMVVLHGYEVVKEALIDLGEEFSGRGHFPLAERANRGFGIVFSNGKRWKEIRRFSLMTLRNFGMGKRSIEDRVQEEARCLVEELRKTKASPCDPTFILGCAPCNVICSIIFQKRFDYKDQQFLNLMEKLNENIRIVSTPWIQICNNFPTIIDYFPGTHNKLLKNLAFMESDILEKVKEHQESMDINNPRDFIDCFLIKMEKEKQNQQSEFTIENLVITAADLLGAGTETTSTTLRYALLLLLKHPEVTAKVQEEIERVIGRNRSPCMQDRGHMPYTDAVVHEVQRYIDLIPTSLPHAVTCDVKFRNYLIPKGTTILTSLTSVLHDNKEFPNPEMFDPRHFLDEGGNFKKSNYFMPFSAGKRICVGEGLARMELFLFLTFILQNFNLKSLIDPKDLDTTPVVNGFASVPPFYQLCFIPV
Cytochrome P450 2C9 (Homo sapiens), sequence (P11712 whole entry, looked up): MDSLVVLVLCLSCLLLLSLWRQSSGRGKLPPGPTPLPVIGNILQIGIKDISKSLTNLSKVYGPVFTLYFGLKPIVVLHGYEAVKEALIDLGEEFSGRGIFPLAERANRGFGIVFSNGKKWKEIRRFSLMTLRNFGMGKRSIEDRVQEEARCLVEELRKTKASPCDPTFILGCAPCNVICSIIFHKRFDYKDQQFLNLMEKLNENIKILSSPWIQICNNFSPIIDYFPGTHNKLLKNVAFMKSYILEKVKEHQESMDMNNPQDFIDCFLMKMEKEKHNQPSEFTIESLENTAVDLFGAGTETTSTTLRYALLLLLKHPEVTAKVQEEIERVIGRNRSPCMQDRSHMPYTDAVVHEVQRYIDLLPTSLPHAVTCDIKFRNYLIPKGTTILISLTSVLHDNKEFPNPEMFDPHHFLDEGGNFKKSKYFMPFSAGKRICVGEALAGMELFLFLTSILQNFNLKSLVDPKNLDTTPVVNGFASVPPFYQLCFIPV

| Structure (SMILES) | outcome [1] | Potency [2] | Potency [3] | Potency [4] | Potency [5] | Potency [6] | Potency [7] | Potency [8] | Potency [9] | Potency [10] | Potency [11] |
| --- | --- | --- | --- | --- | --- | --- | --- | --- | --- | --- | --- |
| Cn1c(N)nc2nc[nH]c2c1=O | inactive | inactive | inactive | inactive | inactive | inactive | inactive | – | – | – | – |
| CNCC[C@@H](Oc1ccccc1C)c1ccccc1 | inactive | inactive | inactive | inactive | – | – | – | inactive | – | – | – |
| C=CC(=O)OCCOC(=O)CCC(=O)O | inactive | inactive | – | inactive | inactive | inactive | inactive | 31.7 µM (active) | inactive | inactive | – |
| CCc1nn(C2CCCCC2)c2cc(C3(C#N)CCC(C(=O)O)CC3)ccc12 (stereo unspecified) | inactive | 27.3 µM (active) | 15.4 µM (active) | 68.6 µM (active) | – | 20 µM (active) | inactive | inactive | – | inactive | inactive |
| CC(C)c1ccc2c(C(C)C)cc(C(C)C)c(S(=O)(=O)O)c2c1 | inactive | inactive | inactive | – | inactive | 29.2 µM (active) | inactive | inactive | – | inactive | inactive |
| C=C(C)C(=O)OC(C)C | inactive | inactive | inactive | inactive | inactive | inactive | inactive | inactive | – | inactive | inactive |
| CCCCCCCCCC=O | inactive | inactive | – | inactive | inactive | – | inactive | inactive | inactive | inactive | – |
| O=C(O)c1cccc(N(Cc2cccnc2)c2ccc(OC(F)F)c(OC(F)F)c2)c1 | inactive | 68.6 µM (active) | – | – | 35.6 µM (active) | 25.2 µM (active) | – | inactive | inactive | – | – |
| CC(C)(Oc1ccc(Cl)cc1)C(=O)OCCCOC(=O)C(C)(C)Oc1ccc(Cl)cc1 | inactive | inactive | inactive | inactive | 3.47 µM (active) | 5.49 µM (active) | – | inactive | – | inactive | – |
| CCCCOCCOCCOCCOCCO | inactive | inactive | inactive | inactive | inactive | inactive | inactive | inactive | – | – | – |
| CC(=O)OC/C=C/c1ccccc1 | inactive | inactive | inactive | inactive | – | – | inactive | inactive | – | inactive | 31.7 µM (active) |
| CCCC[C@H]1CN(CC2CCOCC2)C(=O)OC12CCN(C1(C)CCN(C(=O)c3c(C)ncnc3C)CC1)CC2 | inactive | inactive | – | inactive | inactive | inactive | 12.2 µM (active) | – | inactive | inactive | 35.2 µM (active) |
